We go through 173 sequences from article PMC10668032, “Altered binding affinity of SIX1-Q177R correlates with enhanced WNT5A and WNT pathway effector expression in Wilms tumor”.

The full ranking holds about 33,000 sequences; the median of “e-score” is about -0.053, and the highest 2% start at about 0.38. The sample as a whole holds a higher share of the highest values than the screen did.

The target in this assay is T1, SIX1 homeodomain (reference allele) (human, UniProt Q15475 108-198).
T1 sequence: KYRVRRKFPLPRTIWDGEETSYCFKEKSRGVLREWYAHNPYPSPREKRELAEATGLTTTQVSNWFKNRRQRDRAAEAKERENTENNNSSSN
Briefly: universal protein binding microarray; Universal all-10-mer PBM (8x60K, AMADID 030236), 300 nM GST-tagged protein, Alexa Fluor 488 anti-GST; buffer, salt, pH and temperature not stated (as in Berger); high values mean tight binding. The note with it: protein: ivt; tags: N-terminal GST; dsDNA, one strand shown. The procedure, abridged:
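Homeodomains fused to GST were made by in vitro transcription/translation and measured by anti-GST western blot with a recombinant GST standard curve. At 300 nM final concentration, they were applied in duplicate to universal 'all 10-mer' protein binding microarrays (8×60K format).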
Consider GATAGCAC, for which the binding signal came to 0.236 ± 0.0609 E-score.
Consider GAGATCGC, for which the binding signal turned out to be 0.27 ± 0.0213 E-score.
The same measure for ATCCTTTC: 0.212 ± 0.0474 E-score; for ATCCATTA: 0.244 ± 0.00287 E-score.
In the case of CGATCCTA, the binding signal worked out at 0.299 ± 0.00788 E-score.
The same measure for ATATAGGG: 0.229 ± 0.0134 E-score; for GTATCGCA: 0.431 ± 0.0148 E-score; for CGGAGATA: 0.314 ± 0.0255 E-score.
The same measure for ATACTAAC: 0.243 ± 0.00453 E-score; for ATCGTTGC: 0.202 ± 0.04 E-score.
The same measure for ACACCGTC: 0.262 ± 0.00999 E-score; for AAACGATC: 0.216 ± 0.065 E-score.
On to GGATTACA, for which the binding signal came to 0.18 ± 0.0206 E-score.
The same measure for GCGATACC: 0.4835 ± 0.00434 E-score; for AGGGGGAT: 0.376 ± 0.0175 E-score.
The same measure for ATACCCAC: 0.392 E-score.
AAGTATTG: the binding signal turned out to be 0.157 ± 0.085 E-score.
Consider GGATTACC, for which the binding signal is 0.271 ± 0.0437 E-score.
Take AGTGTACC: the binding signal was determined as 0.16 ± 0.0592 E-score.
The same measure for AAGATACG: 0.322 ± 0.0506 E-score; for GGCTAATA: 0.201 ± 0.0383 E-score; for AAAATATC: 0.154 ± 0.121 E-score.
The same measure for AAATGAGA: 0.16 ± 0.0635 E-score.
The same measure for CGGATCCA: 0.406 ± 0.0429 E-score; for TAGATATA: 0.323 ± 0.076 E-score; for GGATAGAC: 0.151 ± 0.00296 E-score.
On to CAGATAAC, for which the binding signal amounted to 0.191 ± 0.0157 E-score.
The same measure for CCATATAA: 0.155 ± 0.0479 E-score; for CTTAACAC: 0.151 ± 0.0479 E-score; for ATCATTTG: 0.244 ± 0.0909 E-score.
The same measure for CGTATAGC: 0.185 ± 0.0242 E-score; for AGGTGTTG: 0.2361 ± 0.00141 E-score; for GTGGACAC: 0.182 ± 0.0385 E-score.
The same measure for ATACCAAG: 0.285 ± 0.0262 E-score.
Turning to GATCAAAA, the binding signal was 0.234 ± 0.0678 E-score.
The same measure for GATATTAA: 0.31 ± 0.0894 E-score; for AAACCCGA: 0.165 ± 0.0599 E-score; for TGATAGCA: 0.323 ± 0.0297 E-score.
The same measure for CGCGATCA: 0.272 ± 0.00455 E-score; for GGTTATAC: 0.261 ± 0.0421 E-score.
The same measure for ATAGATAG: 0.167 ± 0.0369 E-score.
Regarding GACACGGA, the binding signal was found to be 0.196 ± 0.00735 E-score.
The same measure for GGGATCTA: 0.272 ± 0.0387 E-score; for CGTTGATA: 0.334 ± 0.0658 E-score; for TGGCATAA: 0.177 ± 0.0236 E-score.
The same measure for ATATGATA: 0.443 ± 0.0314 E-score; for TAGTGTCA: 0.245 ± 0.0279 E-score.
The same measure for AGCGGGAT: 0.289 ± 0.0282 E-score; for AACACCCT: 0.21 ± 0.0269 E-score.
CAGATAGG: the binding signal worked out at 0.245 ± 0.0333 E-score.
As for ACACCCCA, the binding signal was found to be 0.365 ± 0.0445 E-score.
The same measure for ATACGACG: 0.191 ± 0.00652 E-score; for CTCGTATC: 0.367 ± 0.0253 E-score; for AATGATAG: 0.309 ± 0.0717 E-score.
Turning to CTGATCTC, the binding signal was found to be 0.312 ± 0.016 E-score.
The same measure for ATGTATCA: 0.448 ± 0.011 E-score.
The same measure for AAGGTATT: 0.248 ± 0.0945 E-score; for ATACGTAT: 0.421 ± 0.00632 E-score; for CCATCCGG: 0.235 ± 0.079 E-score.
The same measure for ATCAAACC: 0.261 ± 0.00716 E-score; for CGACACTC: 0.177 ± 0.0347 E-score.
For GGGATGAA, the binding signal is 0.191 ± 0.0459 E-score.
The same measure for CCATACCC: 0.274 ± 0.0803 E-score; for AATACTCA: 0.255 ± 0.0524 E-score; for CCGGATCC: 0.424 ± 0.034 E-score.
The same measure for TAAACCCA: 0.161 ± 0.0201 E-score; for ATTCGATA: 0.302 ± 0.0451 E-score; for CTGGTGTC: 0.414 ± 0.0127 E-score.
The same measure for GCGTATTA: 0.161 ± 0.0688 E-score; for TCCGATAA: 0.223 ± 0.0291 E-score.
For ACTATCCA, the binding signal stood at 0.241 ± 0.0211 E-score.
The same measure for GGTGTCCA: 0.314 ± 0.0555 E-score.
The same measure for AGCGGATC: 0.375 ± 0.0283 E-score; for TACTCGAA: 0.152 ± 0.00667 E-score; for GATCAAGA: 0.191 ± 0.0318 E-score.
For CCGGGTGA, the binding signal came out at 0.201 ± 0.0475 E-score.
For CTGTGATA, the binding signal was 0.39 ± 0.0381 E-score.
The same measure for ATACATGA: 0.231 ± 0.0327 E-score; for AGGATCGA: 0.289 ± 0.0472 E-score; for ATACCAAT: 0.3482 ± 0.0028 E-score.
With AGTATACC, the binding signal worked out at 0.389 ± 0.0206 E-score.
The same measure for ATGTATAC: 0.325 ± 0.0321 E-score; for AGTGTGAT: 0.247 ± 0.0427 E-score.
For the sequence AATCCCTA, the binding signal amounted to 0.185 ± 0.0203 E-score.
The same measure for GGATACAC: 0.405 ± 0.0186 E-score; for CACCCGGA: 0.276 ± 0.0383 E-score.
The same measure for ATATCACA: 0.432 ± 0.0476 E-score; for AAGATACA: 0.265 ± 0.0451 E-score; for AAAATGAT: 0.187 ± 0.101 E-score.
The same measure for TACGCGCA: 0.174 ± 0.0401 E-score; for CGGATTAA: 0.351 ± 0.0739 E-score.
For the sequence TACGCATA, the binding signal was 0.197 ± 0.0197 E-score.
The same measure for CCTTGATC: 0.243 ± 0.0361 E-score; for CATAGATA: 0.259 ± 0.0781 E-score; for GATACTGA: 0.42285 ± 0.000276 E-score.
The same measure for AATATACA: 0.222 ± 0.0386 E-score.
For the sequence GCTTATCC, the binding signal is 0.304 ± 0.0229 E-score.
The same measure for ATACTTCG: 0.304 ± 0.058 E-score.
The same measure for CCCCGCCA: 0.161 ± 0.0538 E-score; for GGATTAGA: 0.165 ± 0.00327 E-score; for ATCAGGGC: 0.178 ± 0.0395 E-score.
On to GTGGTATA, for which the binding signal was 0.3 ± 0.0344 E-score.
As to AAGGTGTC, the binding signal came to 0.373 ± 0.0231 E-score.
The same measure for ATCTTCAG: 0.153 ± 0.0288 E-score; for GCCGATAC: 0.42 ± 0.0113 E-score.
The same measure for GCATACTA: 0.22 ± 0.00291 E-score.
The same measure for AATGATCC: 0.424 ± 0.011 E-score; for AACGATCT: 0.176 ± 0.00697 E-score; for ATAGTGAT: 0.32 ± 0.0209 E-score.
Regarding ATATCTAC, the binding signal was 0.387 ± 0.0445 E-score.
On to ACAGGATC, for which the binding signal is 0.283 ± 0.00359 E-score.
The same measure for CATAGATC: 0.249 E-score; for GGATCGCA: 0.366 ± 0.0387 E-score.
The same measure for TGATACAA: 0.337 ± 0.0251 E-score; for GAGTGATC: 0.336 ± 0.0148 E-score.
The same measure for AGCTGATA: 0.357 ± 0.0301 E-score.
For the sequence CAGATACC, the binding signal was determined as 0.433 ± 0.00544 E-score.
On to ATCTGGGA, for which the binding signal stood at 0.196 ± 0.00724 E-score.
The same measure for AATATGTG: 0.197 ± 0.0339 E-score; for GTGTCGGA: 0.322 ± 0.041 E-score; for ATCATCCA: 0.275 ± 0.0117 E-score.
CGATCCCG: the binding signal stood at 0.332 ± 0.04 E-score.
The same measure for TATCCCCA: 0.35 ± 0.00527 E-score.
For the sequence ATAGCCAA, the binding signal worked out at 0.218 ± 0.0447 E-score.
The same measure for ATACGAGG: 0.232 ± 0.0433 E-score; for ACATATGA: 0.166 ± 0.0311 E-score.
The same measure for AGGGATTA: 0.305 ± 0.032 E-score; for ACTAATCT: 0.192 ± 0.0141 E-score.
The same measure for ATACTGAG: 0.286 ± 0.0205 E-score.
On to GGGCGATA, for which the binding signal stood at 0.347 ± 0.0047 E-score.
The same measure for AGAGGATA: 0.326 ± 0.0175 E-score; for TCCTATCA: 0.307 ± 0.0417 E-score; for GCATATCA: 0.449 ± 0.0321 E-score.
The same measure for ATACCACG: 0.291 ± 0.0123 E-score; for GATACTAA: 0.362 ± 0.0288 E-score; for GAAGGATA: 0.268 ± 0.0478 E-score.
The same measure for ACACCATG: 0.306 ± 0.0191 E-score; for ATACGGGC: 0.278 ± 0.0276 E-score.
With CCATTATA, the binding signal came to 0.177 ± 0.0248 E-score.
The same measure for TATCAGGA: 0.397 ± 0.00041 E-score.
The same measure for AACACCAG: 0.164 ± 0.0278 E-score; for ATCTATCC: 0.372 ± 0.0185 E-score.
The same measure for AATGAGAT: 0.278 ± 0.0395 E-score; for AGTGATAG: 0.32 ± 0.0815 E-score.
Turning to ACGGATAA, the binding signal stood at 0.216 ± 0.0405 E-score.
The same measure for AACCCATA: 0.263 ± 0.0634 E-score; for AGGATCAT: 0.38 ± 0.0194 E-score; for CCCTTCTC: 0.274 ± 0.0318 E-score.
Take AGTATCGA: the binding signal amounted to 0.418 ± 0.0178 E-score.
Regarding CGCTATCC, the binding signal worked out at 0.339 ± 0.0225 E-score.
The same measure for CTATCCAC: 0.219 ± 0.0193 E-score; for GATCCGGC: 0.3929 ± 0.00159 E-score.
As for AAAGTATA, the binding signal stood at 0.173 ± 0.149 E-score.
The same measure for CGAGTATA: 0.29 ± 0.0819 E-score; for ACAGGGAT: 0.297 ± 0.0162 E-score.
The same measure for AACGGTAT: 0.234 ± 0.0543 E-score; for ATCCCAGC: 0.221 ± 0.0257 E-score; for CATACCCC: 0.258 ± 0.054 E-score.
The same measure for CATACTCA: 0.152 ± 0.0301 E-score; for ATACGGTG: 0.328 ± 0.012 E-score.
With GAGGATAC, the binding signal came out at 0.403 ± 0.0104 E-score.
Consider GATACGAA, for which the binding signal was 0.335 ± 0.00345 E-score.
The same measure for CCTATCCC: 0.291 ± 0.0369 E-score.
Regarding ACTATCAC, the binding signal stood at 0.279 ± 0.062 E-score.
For CGGATATA, the binding signal amounted to 0.422 ± 0.00574 E-score.
Take TGATACCA: the binding signal is 0.4811 ± 0.00363 E-score.
The same measure for CGGATCTA: 0.318 ± 0.04 E-score; for GGGATATA: 0.433 ± 0.0145 E-score.
For the sequence ATTATCGG, the binding signal was 0.24 ± 0.012 E-score.
Regarding GCGTTAGA, the binding signal stood at 0.197 ± 0.00519 E-score.
The same measure for AGATCGCG: 0.22 ± 0.0358 E-score.
The same measure for CATACCTA: 0.174 ± 0.0329 E-score.
The same measure for ATTTATAC: 0.22 ± 0.116 E-score.
